The values that follow come from PubChem BioAssay AID588338 (NMMLSC, 2011).

For orientation: inhibition means the drop in the measured response relative to a control, in per cent.

Structures are written as SMILES. “And” between values parts separate entries of the source, which are not always exact repeats. Equal values may be shown once. In all, about 1,300 compounds went through this assay and about 20 (2%) were called active. The list is a sample of the results. Unmarked numbers belong to inactive results.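 How the source made its calls: active means inhibition above 50%, about 3 SD of the inhibition seen with non-fluorescent compounds; inactive means the rest.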

A short description of this assay: GST-fluorescein capture on glutathione beads, confirmation, artefact control for arrestin-AP2 inhibitor project, biochemical, cherry pick 1, flow cytometry (AID 588338).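 Further: fluorescein maleimide labelled GST captured on 4 micron glutathione beads; higher means more loss of bead fluorescence from quenching or blocked binding.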 The following applies: GST-fluorescein binding to GSH beads, fluorescence, counter-screen; at 10 µM; active compounds read high. In general terms: Flow cytometry measures light scatter and fluorescence of single cells or particles in a stream.
Regarding `COc1cccc(-n2c(SCC(=O)c3c[nH]c4ccccc34)nc3ccccc3c2=O)c1`, the inhibition was 57.9% (active).
As for `O=c1[nH]c2ccccc2n2c(-c3ccccc3)nnc12`, the figure is 36.4%; as for `Cc1ccc(CN2C(=O)CCC2C(=O)NCCCN2CCCCC2C)cc1` (centres undefined), -11.5%.
As for `O=C(NCc1ccco1)c1ccc(CS(=O)(=O)Cc2ccc(F)cc2)o1`, the figure is -8.88%.
As for `Cc1ccc(C)c(NC(=S)NNC(=S)Nc2ccc(C(C)C)cc2)c1`, the figure is 0.62%; as for `Cc1ccc(S(=O)(=O)N2CCN(C(=O)c3ccccc3-c3nc4ccccc4s3)CC2)c(C)c1`, -4.41%.
Regarding `Cc1cccc(NC(=S)NC(=O)c2ccc(Br)o2)c1`, the inhibition is -2.99%.
For `Cc1ccc(Cl)cc1-c1ccc(/C=N/n2cnnc2)o1`, the inhibition is -2.14%.
For the compound `CC(C)c1nnc(NC(=O)CCC(=O)N2CCN(c3cccc(Cl)c3)CC2)s1`, the inhibition is -10.6%.
As for `CC(C)(C)c1ccc(C(=O)NCCn2c(N)c(C#N)c3nc4ccccc4nc32)cc1`, the figure is 1.49%; as for `O=C(C1CCCO1)N1CCN(S(=O)(=O)c2ccc(Br)cc2)CC1` (centres undefined), -16.4%; as for `COc1ccc(CCNc2ncnc3c2nnn3Cc2ccccc2)cc1`, 4.82%.
As for `Cc1ccc(Nc2ccc(C(N)=O)cc2[N+](=O)[O-])cc1`, the figure is -6.5%; as for `CCCc1ccc(-c2csc(NC(=O)Cc3cccs3)n2)cc1`, -4.6%; as for `Cc1ccc(S(=O)(=O)/N=C(/Nc2ccccn2)c2ccc(Cl)cc2)cc1`, -4.23%.
Regarding `CN(C(=O)COC(=O)c1cc(=O)[nH]c2ccccc12)C1CCCCC1`, the inhibition is -4.98%.
Consider `Cc1ccc(S(=O)(=O)N2CCCCC2)cc1NC(=O)c1cccnc1`, for which the inhibition was -0.2%.
As for `CC(NCCc1ccc(S(N)(=O)=O)cc1)C(=O)NCc1ccccc1` (centres undefined), the figure is 1.19%.
As for `Brc1ccccc1C1Nc2cccc3cccc(c23)N1`, the figure is 1.35%; as for `CCOC(=O)N1CCN(C(=O)CNC(=O)Cc2ccc(Cl)cc2)CC1`, -12.7%; as for `CN1C(=O)/C(=C/c2ccco2)SC1=Nc1cccc(C(=O)O)c1`, 0.38%.
Take `O=C(c1ccc(S(=O)(=O)NCc2ccco2)cc1)N1CCN(c2ccccc2)CC1`: the inhibition is 8.86%.
As for `CCC(=O)Nc1nc2ccccc2n1Cc1ccccc1C`, the figure is 6.47%; as for `Cc1cccc(Nc2ccccc2C(=O)NCc2ccco2)c1C`, -4.39%; as for `COC(=O)C1CC2=C(CC(C)(C)CC2=O)N(c2ccccc2)C1=O` (centres undefined), -0.09%.
As for `Cc1cc(C(=O)OCC(=O)c2c(N)n(C)c(=O)n(C)c2=O)c(C)o1`, the figure is -2.19% and 1.72%; as for `COc1cc2c(cc1NC(=O)COC(=O)/C=C/c1ccccc1)oc1ccccc12`, -10.3%.
As to `Cc1ccc(C2(C)NC(=O)N(CC(=O)Nc3ccccc3C(=O)N3CCCCC3)C2=O)cc1` (centres undefined), the inhibition is -3.63%.
With `CC(NC(=O)c1cc2cc(Cl)ccc2oc1=N)c1ccccc1` (centres undefined), the inhibition was -2.36%.
For the compound `CCOc1ccc(-c2nnc(-c3ccco3)o2)cc1`, the inhibition was -7.89%.
As for `COc1cc2c(cc1OC)CN(C(=O)c1cc(=O)c3ccccc3o1)CC2`, the figure is -0.62%; as for `CC(Oc1ccccc1)C(=O)NN1Cc2ccccc2C1=N` (centres undefined), -4.56%; as for `CC(=O)NCCNC(=O)c1cc(-c2cccc3ccccc23)nc2ccccc12`, 8.05%.
As for `NS(=O)(=O)c1ccc2nc(NC(=O)C3=COCCO3)sc2c1`, the figure is -9.07%; as for `Cc1cc(C)cc(Oc2nc3c(C)cccn3c(=O)c2/C=C(\C#N)C(=O)NC2CCS(=O)(=O)C2)c1` (centres undefined), -0.21%; as for `CCOc1ccc(C(=O)NC2CCN(CC(=O)NCc3cccs3)CC2)cc1`, -10.1%.
As for `COc1ccc(/C=C2\SC(=S)N(CCC(=O)Nc3ccccn3)C2=O)cc1OC`, the figure is -0.03%; as for `NC(=O)C1CCN(C(=O)CC2C(=O)NCCN2Cc2cccc(Oc3ccccc3)c2)CC1` (centres undefined), -3.68%.
On to `CC(CN1CCCCC1)OC(=O)c1ccccc1Cl` (centres undefined), for which the inhibition was 0.92%.
Take `Cc1ccc(CNC(=O)C2CC(=O)N(C3CCCCCCC3)C2)cc1` (centres undefined): the inhibition was -4.09%.
As for `Cc1cccc(C)c1NC(=O)C(Cl)C(=O)c1ccccc1` (centres undefined), the figure is -5.59%; as for `COC(=O)c1cc(NC(=O)c2nn(C)c(=O)c3ccccc23)cc(C(=O)OC)c1`, -0.11%; as for `C/C(=N\Nc1ccc([N+](=O)[O-])cc1)c1ccc(-n2nncc2C(C)(C)C)cc1`, 2.54%.
As for `CCn1c(=O)n(CC)c2cc(N3CCCC3)c(NC(=O)c3ccccc3Br)cc21`, the figure is -4.23%; as for `O=C(NCC1(N2CCCCC2)CCCCC1)c1cccc(S(=O)(=O)Nc2ccccc2Cl)c1`, -0.81%; as for `Cc1cc(C(=O)Nc2ccc(C)c(S(=O)(=O)N3CCOCC3)c2)c2ccccc2n1`, 3.01%.
As for `COCCNC(=O)Nc1ccc2nc(-c3ccco3)c(-c3ccco3)nc2c1`, the figure is 22.4%.
For `Cn1c(=O)c([N+](=O)[O-])c(Oc2ccccc2)c2ccccc21`, the inhibition is -0.63%.
As for `Cc1ccc(OCCCCc2c(C)n[nH]c2C)cc1`, the figure is -8.59%; as for `CC(C)C[C@H](NC(=O)N1CCn2c1nc1ccccc12)C(=O)NC1CC1`, -5.48%.
For `CN(C)c1ccc(NC(=O)c2ccncc2)c2ccccc12`, the inhibition is -4.94%.
As for `Cc1ccc(OCCCC(=O)Nc2ccc3c(c2)OCCO3)cc1`, the figure is -3.79%; as for `CCC(C(=O)OC)n1cnc2c(oc3ccccc32)c1=O` (centres undefined), -1.51%.
For `Cn1c(=O)c2c(nc(N/N=C/c3cccs3)n2Cc2ccc(Br)cc2)n(C)c1=O`, the inhibition was 0.63%.
